D3 ag – activates the human D3 dopamine receptor; P35462; D3R DiscoveRx beta-arrestin cells, luminescence, 90 min; max activation, %; hit rate 0.58% among 410,000; AID 652048; in the data active means max activation above about 30%; further: 0% is about no effect
Target sequence (P35462 whole entry, looked up): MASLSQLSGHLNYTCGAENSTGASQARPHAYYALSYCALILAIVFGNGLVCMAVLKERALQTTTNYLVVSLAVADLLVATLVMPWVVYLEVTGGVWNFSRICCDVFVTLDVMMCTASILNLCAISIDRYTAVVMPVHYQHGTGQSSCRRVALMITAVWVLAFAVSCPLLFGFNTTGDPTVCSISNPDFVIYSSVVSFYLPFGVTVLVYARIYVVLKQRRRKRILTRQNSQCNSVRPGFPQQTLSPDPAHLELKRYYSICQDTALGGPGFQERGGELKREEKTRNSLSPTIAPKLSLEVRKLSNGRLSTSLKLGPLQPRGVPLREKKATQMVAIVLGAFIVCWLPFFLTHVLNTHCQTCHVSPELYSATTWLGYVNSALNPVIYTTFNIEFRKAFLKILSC
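Agonist mode: compounds and dopamine controls were applied to plated cells for 90 min at 37 degrees C after an overnight attachment at 1500 cells/well. Luminescent read-out followed 30 - 60 minutes at room temperature with DiscoveRx detection reagent.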
B2AR arrestin – agonists driving beta-arrestin recruitment to human beta2-adrenergic receptor | P07550 | beta-arrestin recruitment to beta2AR, cell-based reporter | Potency, µM (top dose mostly 46.1 µM), for inactives: at the top dose activation, hits mostly activators | hit rate 0.02% among 330,000 | AID 492947; active means well fitted activation curve with a large enough effect; inconclusive means small, poorly fitted or top-dose-only effect;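 further: potency means the concentration at half of the fitted maximal effect; 0% = DMSO controls and full agonism = EC100 isoproterenol or metaproterenol; nearly all actives have a fitted effect of over 65% in size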
DRD3 antagonist – D3 dopamine receptor (human) antagonism; D3R cells, DiscoveRx beta-arrestin luminescence, antagonist mode; active compounds read low; hit rate 2.5% among 360,000; P35462; max response, negative = inhibition, %; AID 652054; in the data active means max response below about -50%; inconclusive means no clear call, values can overlap the other calls; further: on the % scale 0 is the no-effect control and ±100 the full control effect
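Cells expressing the human receptor were seeded at 1500 cells/well, incubated overnight at 37 degrees C in 5% CO2, then exposed to library compounds with dopamine controls for 90 minutes at 37 degrees C before luminescent detection.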
Giardia kill – kills Giardia lamblia; Giardia lamblia trophozoite viability; activity change, % at 7.66 µM, hits read low; hit rate 0.15% among 340,000; in the data active means activity change below about -80%; inconclusive means between about -30% and that limit;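 further: parasites exposed to compound for two days anaerobically before the ATP read; on the % scale 0 is the no-effect control and ±100 the full control effect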
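Luminescent ATP signal served as the viability read-out, measured 15-30 min after adding ATP detection reagent to trophozoites that had been incubated with compounds for 48 hrs at 37 deg C anaerobically at 100 cells/well.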
* marks the source's active call; other numbers are inactive results; ? = inconclusive; . = no result shown. Sampled rows, rich in hits. Any-hit rate of the full collection: about 2.8%.

SMILES | D3 ag | B2AR arrestin | DRD3 antagonist | Giardia kill
CN1C(=O)CC(C)(c2ccccc2)C1=O (stereo unspecified) | 7 | . | . | .
CN(C)c1ccc(CN2CCC(C(=O)NC(c3ccc(F)cc3)c3ccc4ccccc4n3)CC2)cc1 (stereo unspecified) | -23 | . | -82* | .
Cc1ccc(-c2nc3ccccc3[nH]2)cc1NC(=S)NC(=O)c1ccccc1Br | -6 | -1% | -51* | -18
CCN=c1scc(-c2cccs2)n1/N=C/c1cc(OC)ccc1O | 10 | 0% | 8 | -1
CCCC[C@@H]1CNCCN1CCc1cccc2ccccc12 | -30 | 0% | -53* | 1
CCOC(=O)CN(C(=O)CSc1nnc2c(n1)[nH]c1ccc(F)cc12)c1ccccc1 | -10 | -1% | -60* | 6
CC1=C(C(=O)Nc2ccc(C)cc2C)C(c2cccs2)n2nc(SCc3ccccc3Cl)nc2N1 (stereo unspecified) | -15 | . | . | .
CC(C)Cn1c(N)c(C(=O)COC(=O)Cc2cccs2)c(=O)n(C)c1=O | 4 | -1% | 6 | 5
CCOC(=O)C1=C(c2ccccc2)N=c2sc(=Cc3cc(OC)c(OC)c(OC)c3)c(=O)n2C1c1cccs1 (stereo unspecified) | -5 | . | -9 | .
CCN(CC)CCOc1ccc(-c2nc3cc(Cl)ccc3s2)cc1 | -12 | . | . | .
Cc1cccnc1C(NC(=O)C1CCN(Cc2ccc(Oc3ccccc3)cc2)CC1)c1ccccc1 (stereo unspecified) | -22 | . | -81* | .
O=C(NCCN1CCN(C(=O)c2cccs2)CC1)c1cccs1 | -34 | 0% | -74* | 0
CCCCNC(=O)COC(=O)c1c2c(nc3ccccc13)/C(=C/c1cccs1)CC2 | 69* | 0% | 11 | 5
CC(C)c1nc2sc3c(=O)[nH]cnc3c2c2c1CCC2 | 52* | 0% | 7 | 7
CC(C)(C)OC(=O)NS(=O)(=O)Nc1ccccc1Br | . | . | . | 8
CC(CNC(=O)c1ccc(Cn2c(=O)c3cccn3c3cccnc32)cc1)c1ccccc1 (stereo unspecified) | 9 | . | . | .
COc1ccc(-c2nc(-c3ccc(O)cc3O)cs2)cc1OC | 39* | 0% | 47 | -10
COc1ccccc1N1CCN(CC(O)COc2ccc(C)c(C)c2)CC1 (stereo unspecified) | -21 | 0% | -101* | 16
COC(=O)[C@@]12CCCCN1[C@H](c1ccc(-c3ccc(Cl)c(Cl)c3)c(OC)c1)[C@@H]1C(=O)N(C)C(=O)[C@@H]12 | 41* | . | -23 | -22
O=C(CN1CCN(c2cccc(C(F)(F)F)c2)CC1)Nc1cccc(C(F)(F)F)c1 | -8 | 0% | ? | -7
Cc1ccccc1NS(=O)(=O)c1ccc(C2CNC(=O)C2)cc1 (stereo unspecified) | -4 | 0% | -104* | -24
CCOc1ccc2cc(C#N)c(SCC(=O)OCc3ccccc3)nc2c1 | . | . | . | -5
CCCCOc1ccc(C(=O)N2CCCC2C(=O)O)cc1 (stereo unspecified) | -1 | 0% | 0 | -28
CN(C)c1ccc(/C=C(\C#N)c2ccccn2)cc1 | -9 | -1% | -7 | -98*
Cc1ccc(NC(=O)C(C)Sc2nc(=O)cc(N)n2-c2cccc(C)c2)cc1 (stereo unspecified) | 4 | . | . | .
SMILES | D3 ag | B2AR arrestin | DRD3 antagonist | Giardia kill
Cc1ccccc1-c1cnc(C(O)c2c(C)cccc2C)[nH]1 (stereo unspecified) | -15 | . | -52* | .
O=C(N/N=C/c1cccc([N+](=O)[O-])c1O)c1cccs1 | -21 | 0% | -25 | -11
CCCCN1CC(c2nc3ccccc3n2CCCCOc2c(C)cccc2C)CC1=O (stereo unspecified) | -14 | . | . | .
CCCNc1nc(OCC(F)(F)F)nc(OCC(F)(F)F)n1 | 7 | 0% | -12 | 10
Cc1[nH]n2c(=O)c3c(nc2c1-c1ccc(Cl)cc1)CCC3 | -13 | 0% | -87* | -5
COc1ccc2cc3cc(C(=O)NCCCN4CCc5ccccc5C4)sc3nc2c1 | -11 | -1% | -65* | 0
CCOC(=O)C1=C(CSc2nc3ccccc3s2)NC(=O)NC1c1cc(C)ccc1C (stereo unspecified) | 31* | 0% | 34 | 2
CNCC/C=C1/c2ccccc2CSc2ccccc21 | 0 | 0% | -81* | 1
C=CC[C@@H](CC(=O)N[C@@H](CO)Cc1ccccc1)C(=O)N[C@H](COC(=O)[C@@H](CC=C)Cc1ccc(F)cc1)C(C)(C)C | 2 | 0% | 2 | -6
CC(C)C1=CC2=CC[C@@H]3[C@](C)(CCC[C@@]3(C)C(=O)O)[C@H]2CC1 | -10 | . | . | .
Cc1c(NC(=O)COC(=O)c2ccccc2Cl)c(=O)n(-c2ccccc2)n1C | 0 | 0% | 15 | -19
O=C(NC1CCN(Cc2ccc3ccccc3c2)CC1)c1ccccc1 | -19 | 1% | -74* | -7
O=C(COC(=O)Cn1[nH]c(=O)c2ccccc2c1=O)NNC(=O)c1ccc(Br)cc1 | -34 | 0% | -118* | -15
CCOC(=O)c1sc2nc(NC(=O)C(C)(C)C)sc2c1C | 34* | -1% | 33 | -11
Cc1coc2cc3oc(=O)c(CCC(=O)NC4CC4)c(C)c3cc12 | 3 | 0% | 6 | -3
O=C(NC(=S)NCc1nc2ccccc2[nH]1)c1ccccc1F | -13 | 0% | -63* | 4
CCn1nccc1NC(=O)c1csc([C@@H]2O[C@H](CO)[C@H](O)[C@H](O)[C@H]2O)n1 | 37* | . | ? | .
COCc1cc(C)nc(N2CCN(Cc3ccccc3)CC2)c1C#N | -24 | 0% | -90* | 16
Cc1ccc(/C=C/C(=O)O)cc1S(=O)(=O)NCc1ccco1 | 41* | 0% | 10 | 2
COC(=O)[C@@]12CCCCN1[C@H](c1ccc(-c3ccc(Cl)c(Cl)c3)c(OC)c1)[C@H]1C(=O)N(C)C(=O)[C@H]12 | -2 | 0% | -3 | 11
S=C(Nc1cc(Cl)cc(Cl)c1)NC1CCN(Cc2ccccc2)CC1 | -14 | -1% | -94* | ?
Cc1ccc(Cl)cc1N1CCN(CC(O)COC(C)C)CC1 (stereo unspecified) | -14 | 0% | -79* | 4
COc1ccc(Nc2nc(NCc3ccco3)nc(N/N=C/c3ccccc3F)n2)cc1 | -7 | -1% | -54* | ?
Cc1cc(C)c2oc(C(=O)NCc3ccccc3)cc(=O)c2c1 | -8 | 1% | -24 | -2
O=C(Nc1cccnc1)c1ccc(C(=O)Nc2cccnc2)cc1 | -1 | 0% | -12 | -4
SMILES | D3 ag | B2AR arrestin | DRD3 antagonist | Giardia kill
COc1ccc(C(=O)Nc2ccccc2C(=O)Nc2cccc(C)n2)cc1 | 7 | -1% | -1 | -25
COc1ccc(CC(=O)NNC(=S)Nc2ccccc2)cc1Cl | 5 | 0% | -8 | -10
O=C(Nc1ccc(Cc2ccncc2)cc1)c1ccc([N+](=O)[O-])o1 | -7 | 0% | ? | -88*
CC(C)Oc1ccc(CCC(=O)N/N=C/c2ccc3c(c2)OCO3)cc1 | 6 | 0% | 16 | -2
CCCCOc1ccc(C(=O)NCCN2CCC(n3c(=O)[nH]c4ccccc43)CC2)cc1 | -11 | . | -60* | .
COC(=O)c1nc(NC(=O)c2ccc(Br)cc2)n[nH]1 | 5 | . | -8 | 3
